Compounds with a hit are over-represented: about 6.2% of the library has one in this group of screens.
Mot1-301 SUMO: SUMOylation pathway inhibition by Mot1-301 growth rescue. growth rescue, % at 18.8 µM. actives 1% (n = 320,000). S. cerevisiae Mot1-301 growth rescue, ATP luminescence, 38.5C; percent above DMSO median, 100 means doubled. AID 2716;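 active = every valid replicate shows activation above 250% relative to neutral control wells; inactive = the rest, any valid replicate at or below 250%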
GRIN3A LBD mod: modulates the human NR3A ligand-binding domain; actives 2.5% (n = 340,000); AID 1259313; Tm shift relative to glycine control, % at 25 µM; NR3A LBD differential scanning fluorimetry, Tm shift; 0% = protein alone, 100% = glycine-bound protein;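 active = melting temperature shift of at least 10% of the positive control shift, at one fixed dose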
H9c2 protect: protects H9c2 cardiomyocytes from peroxide injury; actives 0.63% (n = 360,000); AID 588492; protection from H2O2 cell death, % at 20 µM; H2O2 injury protection, ATPLite, 2 h;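 active = compounds giving at least 50% protection of heart cells from peroxide-induced death in the single-dose screen, raw or plate-pattern-corrected value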
NTR1 agonist: NTR1 (human) agonism; actives 0.17% (n = 330,000); activation, % at 20 µM; P30989; NTR1-U2OS beta-arrestin-GFP spot imaging, agonist mode;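 active = activation at or above 40% of the spot to cytoplasm intensity ratio, with at least 20 cells analyzed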
Target sequence (P30989 whole entry, looked up): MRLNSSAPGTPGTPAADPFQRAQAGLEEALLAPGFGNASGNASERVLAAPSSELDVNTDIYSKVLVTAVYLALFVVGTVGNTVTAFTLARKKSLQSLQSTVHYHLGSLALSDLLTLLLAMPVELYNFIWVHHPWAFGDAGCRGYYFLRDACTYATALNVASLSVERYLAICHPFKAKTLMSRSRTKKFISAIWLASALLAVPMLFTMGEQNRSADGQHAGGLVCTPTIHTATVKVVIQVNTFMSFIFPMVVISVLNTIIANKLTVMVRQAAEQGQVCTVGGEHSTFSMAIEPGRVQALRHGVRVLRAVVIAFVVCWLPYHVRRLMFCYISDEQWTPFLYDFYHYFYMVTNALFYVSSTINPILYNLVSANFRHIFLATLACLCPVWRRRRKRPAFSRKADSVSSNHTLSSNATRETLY
AHR act: activates the human aryl hydrocarbon receptor. P35869. activation, % at 5 µM. actives 2.5% (n = 320,000). AHR-responsive luciferase reporter cells, luminescence; in the data active = activation above about 47%
AI-2 QS mod: modulates the Vibrio harveyi AI-2 quorum sensing system; Vibrio harveyi JMH597 AI-2 luminescence/OD600 ratio, 9 h; stronger effect = lower value; strain lacks LuxN and CqsS sensors; 0 = neutral-control median; activity change, % at 7.5 µM; actives 0.4% (n = 300,000); in the data active = activity change below about -75%, passing the limit was not always enough;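 note: luminescence divided by OD600 gain over 9 h not by final OD600 alone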
Hits are given with their value; n = inactive; x = no result given.

SMILES	Mot1-301 SUMO	GRIN3A LBD mod	H9c2 protect	NTR1 agonist	AHR act	AI-2 QS mod
CC(=O)Nc1ccc(S(=O)(=O)N(C)CC(=O)OC(C)C(=O)NC2(C#N)CCCCC2)cc1 (stereo not drawn)	x	x	n	x	x	x
Cc1nc2nc[nH]n2c(=O)c1NS(=O)(=O)c1ccc(F)cc1	n	n	n	n	n	n
CCC(=O)Nc1nc(C)c(-c2csc(Nc3ccc(C(=O)O)cc3)n2)s1	x	n	n	n	x	n
Cc1cc(N)n2ncc(-c3ccccc3)c2n1	n	n	n	n	61	n
COc1ccc(Nc2c3ccccc3nc3ccccc23)cc1	n	n	n	n	n	n
Cc1cc(C(=O)N/N=C/c2cccc(Cl)c2Cl)no1	n	n	n	n	47	n
CCOc1cccc(-c2c(C(=O)N/N=C(\C)c3ccncc3)nnn2-c2nonc2N)c1	n	n	n	n	n	n
COc1ccc(CN(CC(=O)NCc2ccco2)C(=O)CNS(=O)(=O)c2ccc(C)cc2)cc1	n	n	n	n	n	n
Cc1ccc2nc(SCC(=O)NC3CCCc4ccccc43)[nH]c2c1 (stereo not drawn)	n	n	n	n	59	n
Cc1nc(N2CCOCC2)c2c(C)c(C(=O)Nc3ccccc3C(F)(F)F)sc2n1	n	n	n	n	n	n
O=S(=O)(Nc1c(O)ccc2ccccc12)c1ccc(F)cc1	n	n	n	n	55.4	n
Cc1ccc(Nc2ncnc(Cl)c2N)cc1	x	13	n	x	x	x
O=C(NCCc1ccccn1)c1cncc(Br)c1	n	n	n	n	n	x
OCCc1c[nH]c2ccccc12	n	n	n	n	n	n
CCCCNCC(=O)Nc1sc(C)c(C)c1C(=O)OCC	n	n	n	n	n	n
COc1ccc2oc(C(=O)OC(C)C(=O)N3C(C)CCCC3C)c(C)c2c1 (stereo not drawn)	n	n	n	n	n	x
COc1ccccc1N(CC(O)CN1CCC(C)CC1)S(=O)(=O)c1ccccc1 (stereo not drawn)	n	n	n	n	n	n
COc1ccc2c(c1)[nH]c1c(N3CCSCC3)ncnc12	n	n	n	n	n	n
O=C(CSc1nc2ccccc2o1)N1c2ccccc2Sc2ccc(C(F)(F)F)cc21	n	11.9	n	n	n	n
CCOc1ccc(OCc2ccc(C(=O)N/N=C(\C)c3ccccn3)cc2)cc1	n	n	n	x	n	n
Cc1cccc(NC(=O)CSCC(=O)N=c2sccn2C)c1	n	n	n	n	n	n
Cc1ccc(NC(=S)NC(NC(=O)c2ccccc2)C(Cl)(Cl)Cl)c(C)c1 (stereo not drawn)	n	15	n	n	n	n
C=CCOc1ccc(C2C(C#N)=C(N)N(N(C)C)C3=C2C(=O)CCC3)cc1 (stereo not drawn)	n	n	n	n	n	n
O=C(Nc1ccc(NC(=O)c2cccs2)c(Cl)c1)c1cccs1	n	12.6	n	n	n	n
CCOC(=O)c1c(NC(=O)COC(=O)Cc2n[nH]c(=O)c3ccccc23)sc(C(=O)NC)c1C	n	n	106	n	n	x
SMILES	Mot1-301 SUMO	GRIN3A LBD mod	H9c2 protect	NTR1 agonist	AHR act	AI-2 QS mod
Cc1ccc(/C(=N/Nc2ncnc3ccccc23)C(=O)O)cc1	n	n	n	n	59	n
COc1ccc(N2CCN(S(=O)(=O)c3cn(C)c(=O)n(C)c3=O)CC2)cc1	n	n	n	n	n	n
COc1ccc(C(=O)Nc2ccc3cn[nH]c3c2)c(OC)c1	n	n	n	n	56	n
CS(=O)(=O)c1ccc(Cl)c(NC(=O)CCl)c1	n	n	n	n	n	n
C=CCn1cc(/C=N/Nc2nc3ccccc3[nH]2)c2ccccc21	n	n	n	n	146	n
COc1ccc(-c2csc(C(C#N)=C(O)CSc3nccn3C)n2)cc1OC	x	n	57	x	x	x
COC(=O)c1ccc(CSc2ccc3nnc(-c4cccc(F)c4)n3n2)o1	n	n	105	n	n	n
CCOc1ccc(OCC)c(NC(=O)CN(c2ccc(C)cc2)S(=O)(=O)c2c(C)noc2C)c1	n	n	n	n	62	n
O=C(CSc1ncn[nH]1)Nc1nc(-c2ccccc2)ns1	n	n	n	n	n	n
C/C=C(\C)CN1CCC(n2nccc2NC(=O)CCCc2ccccc2)CC1	n	n	n	n	x	n
CSc1nncn1/N=C/c1ccc([N+](=O)[O-])cc1	n	n	n	n	n	n
OCc1c[nH]c2ccccc12	n	n	n	n	53.0	x
O=C(N/N=C/c1ccc(Cl)cc1)c1cc2c(s1)-c1ccccc1CC2	n	12	n	n	n	n
CCN1C/C(=C/c2ccc(OC)c(O)c2)C(=O)/C(=C/c2ccc(OC)c(O)c2)C1	n	n	n	n	n	n
C=CCn1c(NS(=O)(=O)c2ccccc2)c(S(=O)(=O)c2ccc(C)cc2)c2nc3ccccc3nc21	n	10.8	n	x	n	n
O=C(CSc1n[nH]c(-c2ccco2)n1)Nc1sc2c(c1C(=O)Nc1ccccc1)CCCC2	n	n	n	n	47.9	n
CC1([N+](=O)[O-])COC(c2cccc3ccccc23)OC1 (stereo not drawn)	x	n	n	x	x	x
Cc1ccc(N2CC(C(=O)NCc3n[nH]c(=O)c4ccccc34)CC2=O)cc1C (stereo not drawn)	n	n	72	n	n	n
O=c1c2ccccc2nc(-c2ccccc2)n1CCCn1ccnc1	n	n	n	n	56.1	n
O=C(CN1C(=O)NC(Cc2ccccc2)C1=O)Nc1ccc(F)c(Cl)c1 (stereo not drawn)	n	29.3	n	n	n	x
COc1cccc(C(=O)N2CCN(Cc3cn[nH]c3-c3ccc(F)cc3F)CC2)c1	n	n	n	n	n	n
CC(/C=N/Nc1ncc(C)c(=O)[nH]1)=C\c1ccccc1	n	n	n	n	61.3	n
O=C(NC(Nc1nc2ccc([N+](=O)[O-])cc2s1)(C(F)(F)F)C(F)(F)F)c1ccccc1Cl	n	13	n	n	n	n
Cc1ccc(-n2c(Cc3cccs3)nnc2SCC(=O)Nc2ccc(S(N)(=O)=O)cc2)cc1	n	n	n	n	n	n
COc1ccc(-n2c(C)cc(C(=O)CCl)c2C)cc1	n	n	n	n	n	-87
SMILES	Mot1-301 SUMO	GRIN3A LBD mod	H9c2 protect	NTR1 agonist	AHR act	AI-2 QS mod
CCN(CC)C(=O)C1=C(C)N(Cc2ccc(F)cc2)C(=O)C(CC(=O)NCC2CCCCC2)C1 (stereo not drawn)	x	x	n	x	x	x
COc1ccccc1-c1ccc(SCC(=O)NCCc2ccccc2)nn1	n	n	n	n	57.6	n
C=C(C1=CCN(S(=O)(=O)C(C)(C)C)[C@@H]1CCO)c1ccccc1	x	n	n	x	x	x
O=C(CN1C(=O)NC2(CCCC2)C1=O)OCC(=O)c1cccc(Cl)c1	x	n	n	n	x	x
COc1ccc(CN2C(=NC(=O)C3CC3)SC3CS(=O)(=O)CC32)cc1OC (stereo not drawn)	n	n	n	n	n	n
N#CCCCc1cc2ccccc2cn1	n	n	n	n	n	x
